Read-out in assay [1]: Fatty acid synthase (Homo sapiens) (UniProt P49327)
Briefly: LTEA_HepaRG_FASN: Life Technologies and Expression Analysis (LTEA) Assay for Fatty Acid Synthase (FASN) using HepaRG (AID 2283448). The settings on record: mRNA level, 48 h; actives raise or lower the signal. An outline of the steps: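 Differentiated HepaRG cells in serum-free induction medium exposed 48 h in duplicate to eight half-log concentrations, top 100 uM, 0.5% DMSO. FASN mRNA by qRT-PCR normalised to ACTB, GAPDH, POLR2A; bidirectional fit versus DMSO.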

Read-out in assay [2]: Cyclin Dependent Kinase Inhibitor 1A (CDKN1A), CDKN1A (gene 1026)
As to the kind of experiment: LTEA_HepaRG_CDKN1A: Life Technologies and Expression Analysis (LTEA) Assay for Cyclin Dependent Kinase Inhibitor 1A (CDKN1A) using HepaRG (AID 2283450). As to conditions: mRNA level, 48 h; actives raise or lower the signal. An outline of the steps: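 Read-out is CDKN1A mRNA by TaqMan qRT-PCR, normalized to three housekeeping genes and fitted in both directions against the DMSO baseline. Human HepaRG cells were treated 48 h with test chemicals up to 100 uM in half-log steps, 0.5% DMSO.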

Read-out in assay [3]: Cyclin D1 (CCND1), CCND1 (gene 595)
As to the kind of experiment: LTEA_HepaRG_CCND1: Life Technologies and Expression Analysis (LTEA) Assay for Cyclin D1 (CCND1) using HepaRG (AID 2283451).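 As to AC50: differentiated human HepaRG liver cells in serum-free induction medium; TaqMan qRT-PCR transcript level normalised to ACTB GAPDH and POLR2A housekeeping genes.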 The settings on record: mRNA level, 48 h; actives raise or lower the signal. An outline of the steps: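 HepaRG plated 48 h, medium switched to serum-free induction medium, chemicals added in duplicate (top 100 uM, half-log steps, 0.5% DMSO) for 48 h, cells lysed, RNA measured by TaqMan qRT-PCR.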

Read-out in assay [4]: catalase (CAT), CAT (gene 847)
As to the kind of experiment: LTEA_HepaRG_CAT: Life Technologies and Expression Analysis (LTEA) Assay for catalase (CAT) using HepaRG (AID 2283452). The settings on record: mRNA level, 48 h; actives raise or lower the signal. The method, boiled down: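 Expression of CAT was quantified by TaqMan qRT-PCR with ACTB/GAPDH/POLR2A normalization after 48 h chemical exposure of HepaRG. Eight-point half-log series, top 100 uM, in 0.5% DMSO; gain or loss fitted against vehicle.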

Read-out in assay [5]: flavin-containing dimethylaniline monooxygenases 3 (FMO3), FMO3 (gene 2328)
As to the kind of experiment: LTEA_HepaRG_FMO3: Life Technologies and Expression Analysis (LTEA) Assay for flavin-containing dimethylaniline monooxygenases 3 (FMO3) using HepaRG (AID 2283453). The settings on record: mRNA level, 48 h; actives raise or lower the signal. An outline of the steps: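 Differentiated HepaRG cells in serum-free induction medium, exposed 48 h in duplicate to 8 half-log concentrations up to 100 uM in 0.5% DMSO. FMO3 mRNA by qRT-PCR, normalized to ACTB, GAPDH, POLR2A; bidirectional fit vs DMSO.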

Read-out in assay [6]: Cytochrome P450 (CYP1A1), CYP1A1 (gene 1543)
As to the kind of experiment: LTEA_HepaRG_CYP1A1: Life Technologies and Expression Analysis (LTEA) Assay for Cytochrome P450 (CYP1A1) using HepaRG (AID 2283454). The settings on record: mRNA level, 48 h; actives raise or lower the signal. An outline of the steps: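 HepaRG, 48 h post-plating switched to serum-free induction medium; 8-pt conc-response (top 100 uM, half-log, 0.5% DMSO), duplicates, 48 h. Lysis in RLT, TaqMan qRT-PCR for CYP1A1; gain or loss vs DMSO.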

Read-out in assay [7]: CFLAR gene, CFLAR (gene 8837)
As to the kind of experiment: LTEA_HepaRG_CFLAR: Life Technologies and Expression Analysis (LTEA) Assay for CFLAR gene using HepaRG (AID 2283455). As to conditions: mRNA level, 48 h; actives raise or lower the signal. An outline of the steps: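 HepaRG, 48 h exposure, 8-pt conc-response (100 uM top, half-log), 0.5% DMSO vehicle, duplicates. CFLAR expression by qRT-PCR; ACTB/GAPDH/POLR2A normalization; gain or loss fit vs DMSO baseline.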

Read-out in assay [8]: Forkhead box O1 (FOXO1), FOXO1 (gene 2308)
Briefly: LTEA_HepaRG_FOXO1: Life Technologies and Expression Analysis (LTEA) Assay for Forkhead box O1 (FOXO1) using HepaRG (AID 2283456). The settings on record: mRNA level, 48 h; actives raise or lower the signal. The method, boiled down: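 Readout is FOXO1 transcript level by multiplexed qRT-PCR against three housekeeping genes, curve-fitted in both directions relative to 0.5% DMSO vehicle. Human HepaRG cultures received chemicals for 48 h, up to 100 uM in half-log steps.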

Read-out in assay [9]: Forkhead box O3 (FOXO3), FOXO3 (gene 2309)
As to the kind of experiment: LTEA_HepaRG_FOXO3: Life Technologies and Expression Analysis (LTEA) Assay for Forkhead box O3 (FOXO3) using HepaRG (AID 2283459). As to conditions: mRNA level, 48 h; actives raise or lower the signal. The method, boiled down:
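HepaRG, 48 h post-dose; 8 conc., half-log from 100 uM, 0.5% DMSO, duplicates; serum-free induction medium. Readout: FOXO3 mRNA, TaqMan qRT-PCR, housekeeping-normalized. Bidirectional curve fit vs DMSO baseline.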

Read-out in assay [10]: ABC Transporter (ABCB1), ABCB1 (gene 5243)
Briefly: LTEA_HepaRG_ABCB1: Life Technologies and Expression Analysis (LTEA) Assay for ABC Transporter (ABCB1) using HepaRG (AID 2283460). The settings on record: mRNA level, 48 h; actives raise or lower the signal. The method, boiled down: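 Expression of ABCB1 was quantified by qRT-PCR against three housekeeping genes after human HepaRG cultures received test chemicals for 48 hours. Concentrations spanned eight half-log steps topping at 100 uM in 0.5% DMSO; gain or loss of signal was fitted relative to vehicle.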

Read-out in assay [11]: growth arrest and DNA damage 45 (GADD45B), GADD45B (gene 4616)
As to the kind of experiment: LTEA_HepaRG_GADD45B: Life Technologies and Expression Analysis (LTEA) Assay for growth arrest and DNA damage 45 (GADD45B) using HepaRG (AID 2283461). The settings on record: mRNA level, 48 h; actives raise or lower the signal. The method, boiled down: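 HepaRG, ~100,000 cells/well, 48 h plating; serum-free induction medium; cpd 100 uM top, half-log x8, 0.5% DMSO, duplicate, 48 h; lysis in RLT, RNA isolation, qRT-PCR; norm ACTB/GAPDH/POLR2A; bidirectional fit vs DMSO.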

Read-out in assay [12]: ABC Transporter (ABCC3), ABCC3 (gene 8714)
As to the kind of experiment: LTEA_HepaRG_ABCC3: Life Technologies and Expression Analysis (LTEA) Assay for ABC Transporter (ABCC3) using HepaRG (AID 2283462). The settings on record: mRNA level, 48 h; actives raise or lower the signal. The method, boiled down: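 Human HepaRG, 48 h dosing, 8-pt half-log series from 100 uM, 0.5% DMSO vehicle, duplicates. ABCC3 mRNA by TaqMan qRT-PCR, housekeeping-normalized; bidirectional curve fit vs DMSO.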

Read-out in assay [13]: ABC Transporter (ABCB11), ABCB11 (gene 8647)
Briefly: LTEA_HepaRG_ABCB11: Life Technologies and Expression Analysis (LTEA) Assay for ABC Transporter (ABCB11) using HepaRG (AID 2283463). The settings on record: mRNA level, 48 h; actives raise or lower the signal. An outline of the steps:
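ABCB11 transcript levels are read by Fluidigm TaqMan qRT-PCR after 48 h chemical treatment of human HepaRG cells. Concentrations span 100 uM downward in half-log steps with 0.5% DMSO; gain or loss is fitted against DMSO controls.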

Read-out in assay [14]: Broad substrate specificity ATP-binding cassette transporter ABCG2 (Homo sapiens) (UniProt Q9UNQ0)
Briefly: LTEA_HepaRG_ABCG2: Life Technologies and Expression Analysis (LTEA) Assay for ABC Transporter (ABCG2) using HepaRG (AID 2283465). The settings on record: mRNA level, 48 h; actives raise or lower the signal. The method, boiled down: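 Read-out is ABCG2 mRNA induction or loss quantified by qRT-PCR after 48 h chemical treatment of human HepaRG cells, normalized to three housekeeping genes. Concentrations reached 100 uM top in half-log steps; fitting was bidirectional against 0.5% DMSO.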

Read-out in assay [15]: ATP-citrate lyase (ACLY), ACLY (gene 47)
Briefly: LTEA_HepaRG_ACLY: Life Technologies and Expression Analysis (LTEA) Assay for ATP-citrate lyase (ACLY) using HepaRG (AID 2283466). The settings on record: mRNA level, 48 h; actives raise or lower the signal. An outline of the steps:
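HepaRG, 48 h exposure, 8-pt half-log dilutions (top 100 uM), 0.5% DMSO. Readout: ACLY mRNA, TaqMan qRT-PCR, housekeeping-normalized (ACTB/GAPDH/POLR2A). Bidirectional curve fit vs DMSO.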

Read-out in assay [16]: Peroxisomal acyl-coenzyme A oxidase 1 (ACOX1) gene, ACOX1 (gene 51)
As to the kind of experiment: LTEA_HepaRG_ACOX1: Life Technologies and Expression Analysis (LTEA) Assay for Peroxisomal acyl-coenzyme A oxidase 1 (ACOX1) gene using HepaRG (AID 2283467). As to conditions: mRNA level, 48 h; actives raise or lower the signal. The method, boiled down:
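Measured by qRT-PCR against three housekeeping genes: ACOX1 transcript change in human HepaRG cells after 48 h dosing. Concentrations ran up to 100 uM in half-log steps. Curves were fitted bidirectionally relative to 0.5% DMSO.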

Read-out in assay [17]: Cyclin D2 (CCND2), CCND2 (gene 894)
As to the kind of experiment: LTEA_HepaRG_CCND2: Life Technologies and Expression Analysis (LTEA) Assay for Cyclin D2 (CCND2) using HepaRG (AID 2283449). As to conditions: mRNA level, 48 h; actives raise or lower the signal. The method, boiled down:
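Read-out is CCND2 mRNA level measured by qRT-PCR in human HepaRG liver cells and normalised to three housekeeping genes. Chemicals were applied for 48 h at up to 100 uM, with gain or loss fitted relative to 0.5% DMSO.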

A short description of assay [18]: CEETOX_H295R_PROG: CeeTox H295R High-throughput Steroidogenesis Assay for Progesterone (PROG) (AID 2283442). As to conditions: actives raise or lower the signal. An outline of the steps:
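Steps: seed H295R cells and let them adhere overnight; prime 48 h with 10 uM forskolin; dose with compound in DMSO at 0.1% final for 48 h; extract medium steroids with MTBE; measure progesterone by LC-MS/MS. MTT viability was run in the same wells.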

Assay [19] can be described thus: CEETOX_H295R_ESTRADIOL: CeeTox H295R High-throughput Steroidogenesis Assay for Estradiol (AID 2283440).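 Also: estradiol secreted into medium quantified by LC-MS/MS after dansyl derivatisation.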 As to conditions: actives raise or lower the signal. An outline of the steps:
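Estradiol secreted into the medium was measured by tandem mass spectrometry after liquid-liquid extraction and dansylation. Human H295R cells had been forskolin-primed (10 uM, 48 h) before a 48 h chemical exposure with 0.1% DMSO.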

For six molecules, outcome and AC50 results are on record in PubChem BioAssay (EPA / NIEHS).

Active and inactive are the calls of the source. The calls were made as follows: active = hit-call score of the fitted dose curve at least 0.9, where 1 is the maximum; inactive = score below 0.9.

Broad substrate specificity ATP-binding cassette transporter ABCG2 (Homo sapiens), sequence (Q9UNQ0 whole entry, looked up): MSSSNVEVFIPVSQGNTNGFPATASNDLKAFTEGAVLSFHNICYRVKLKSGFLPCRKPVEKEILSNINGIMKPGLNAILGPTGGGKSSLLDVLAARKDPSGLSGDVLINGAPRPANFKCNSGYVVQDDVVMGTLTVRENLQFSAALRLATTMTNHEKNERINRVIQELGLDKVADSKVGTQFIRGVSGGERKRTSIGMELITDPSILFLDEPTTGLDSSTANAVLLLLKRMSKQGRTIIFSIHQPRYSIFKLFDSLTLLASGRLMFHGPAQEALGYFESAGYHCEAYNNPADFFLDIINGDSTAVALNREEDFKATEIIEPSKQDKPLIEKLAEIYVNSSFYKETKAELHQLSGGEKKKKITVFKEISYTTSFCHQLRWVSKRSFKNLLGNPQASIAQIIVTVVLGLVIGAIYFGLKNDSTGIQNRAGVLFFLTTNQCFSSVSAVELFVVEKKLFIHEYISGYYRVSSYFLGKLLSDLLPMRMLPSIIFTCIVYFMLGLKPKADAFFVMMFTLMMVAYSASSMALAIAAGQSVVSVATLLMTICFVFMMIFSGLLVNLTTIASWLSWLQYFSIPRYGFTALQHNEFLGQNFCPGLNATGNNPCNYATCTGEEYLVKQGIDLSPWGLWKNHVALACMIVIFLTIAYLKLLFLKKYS
Fatty acid synthase (Homo sapiens), sequence (P49327 whole entry, looked up): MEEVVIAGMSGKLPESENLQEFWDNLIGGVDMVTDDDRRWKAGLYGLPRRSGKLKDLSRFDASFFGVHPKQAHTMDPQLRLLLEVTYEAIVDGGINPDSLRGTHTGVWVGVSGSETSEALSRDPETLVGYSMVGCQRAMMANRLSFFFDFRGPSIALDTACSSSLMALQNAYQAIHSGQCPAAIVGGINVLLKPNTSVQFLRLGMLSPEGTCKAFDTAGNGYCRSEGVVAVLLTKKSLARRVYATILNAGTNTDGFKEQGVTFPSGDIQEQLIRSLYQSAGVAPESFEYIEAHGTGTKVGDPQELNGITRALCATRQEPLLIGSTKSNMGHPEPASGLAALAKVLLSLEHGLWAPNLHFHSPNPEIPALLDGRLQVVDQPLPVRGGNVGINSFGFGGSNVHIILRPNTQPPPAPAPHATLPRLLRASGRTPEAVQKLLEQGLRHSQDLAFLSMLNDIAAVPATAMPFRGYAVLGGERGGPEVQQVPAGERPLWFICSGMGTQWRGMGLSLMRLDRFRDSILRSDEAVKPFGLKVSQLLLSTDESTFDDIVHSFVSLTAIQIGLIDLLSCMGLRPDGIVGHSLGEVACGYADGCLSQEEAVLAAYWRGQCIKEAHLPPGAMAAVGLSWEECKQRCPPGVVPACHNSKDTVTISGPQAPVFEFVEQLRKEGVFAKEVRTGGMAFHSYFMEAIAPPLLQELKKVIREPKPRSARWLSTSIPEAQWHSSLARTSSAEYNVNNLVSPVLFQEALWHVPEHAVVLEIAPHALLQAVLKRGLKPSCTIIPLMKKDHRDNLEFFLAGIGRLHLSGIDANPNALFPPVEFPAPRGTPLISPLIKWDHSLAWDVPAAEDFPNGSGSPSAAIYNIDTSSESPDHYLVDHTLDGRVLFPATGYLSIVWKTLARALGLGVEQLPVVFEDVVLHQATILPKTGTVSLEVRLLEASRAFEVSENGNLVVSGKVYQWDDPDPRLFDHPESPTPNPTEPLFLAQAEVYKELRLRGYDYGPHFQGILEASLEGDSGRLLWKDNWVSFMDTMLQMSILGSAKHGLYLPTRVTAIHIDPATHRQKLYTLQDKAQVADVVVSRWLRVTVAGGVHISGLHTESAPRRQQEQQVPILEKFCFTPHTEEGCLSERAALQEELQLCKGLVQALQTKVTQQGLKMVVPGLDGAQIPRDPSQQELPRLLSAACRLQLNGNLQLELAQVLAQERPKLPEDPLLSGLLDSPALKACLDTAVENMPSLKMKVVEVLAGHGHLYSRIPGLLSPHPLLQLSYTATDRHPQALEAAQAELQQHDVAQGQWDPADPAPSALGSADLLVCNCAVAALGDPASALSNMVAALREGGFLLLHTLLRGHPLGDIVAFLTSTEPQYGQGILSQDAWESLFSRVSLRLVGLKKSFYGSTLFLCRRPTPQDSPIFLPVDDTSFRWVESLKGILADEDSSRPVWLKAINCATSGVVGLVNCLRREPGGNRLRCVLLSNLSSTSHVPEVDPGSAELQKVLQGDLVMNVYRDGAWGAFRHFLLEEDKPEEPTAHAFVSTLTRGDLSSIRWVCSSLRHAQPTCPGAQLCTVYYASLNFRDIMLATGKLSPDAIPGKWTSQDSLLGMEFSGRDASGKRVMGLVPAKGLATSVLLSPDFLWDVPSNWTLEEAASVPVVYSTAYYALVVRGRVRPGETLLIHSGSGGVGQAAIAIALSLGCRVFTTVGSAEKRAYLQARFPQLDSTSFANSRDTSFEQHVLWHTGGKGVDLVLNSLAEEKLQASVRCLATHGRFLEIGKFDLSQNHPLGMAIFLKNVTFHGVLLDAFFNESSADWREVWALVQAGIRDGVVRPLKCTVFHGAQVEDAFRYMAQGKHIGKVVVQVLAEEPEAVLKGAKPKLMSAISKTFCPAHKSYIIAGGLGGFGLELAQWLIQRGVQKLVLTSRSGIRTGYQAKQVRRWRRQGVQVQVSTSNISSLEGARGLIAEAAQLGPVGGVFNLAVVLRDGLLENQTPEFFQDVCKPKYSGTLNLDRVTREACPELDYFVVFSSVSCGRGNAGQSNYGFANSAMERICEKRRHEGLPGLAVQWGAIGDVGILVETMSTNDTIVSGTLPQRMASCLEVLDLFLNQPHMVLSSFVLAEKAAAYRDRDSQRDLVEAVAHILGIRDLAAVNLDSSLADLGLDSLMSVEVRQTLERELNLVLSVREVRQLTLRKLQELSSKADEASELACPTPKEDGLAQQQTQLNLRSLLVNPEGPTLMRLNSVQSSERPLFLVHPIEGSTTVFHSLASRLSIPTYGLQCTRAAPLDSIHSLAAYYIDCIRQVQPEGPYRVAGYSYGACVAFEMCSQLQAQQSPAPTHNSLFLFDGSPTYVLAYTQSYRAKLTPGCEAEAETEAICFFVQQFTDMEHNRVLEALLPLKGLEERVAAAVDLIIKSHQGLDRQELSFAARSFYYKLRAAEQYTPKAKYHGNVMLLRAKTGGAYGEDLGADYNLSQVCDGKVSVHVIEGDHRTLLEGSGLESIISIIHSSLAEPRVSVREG

As usually defined, the AC50 is the midpoint of the concentration-response curve, whichever way the signal moves. In the case of `CCCCCCCCCCCCc1cccc(S(=O)(=O)O)c1`, the result in assay [1], in assay [2], in assay [4], in assay [5], in [7] and in assay [10] was inactive. In addition, the outcome in assay [11], in [12], in [13], in assay [14], in [15] and in assay [16] was inactive. For the same molecule, the AC50 in assay [3] is 45 µM (active); in assay [6], 51.6 µM (active); in [8], 16.1 µM (active); in [9], 45 µM (active).
`Oc1cc(Cl)c(Cl)cc1Cl`: the molecule was called inactive in [1], in [17], in [2], in assay [3], in [4] and in assay [5]. The molecule was classed as inactive in [7], in assay [8], in [10], in assay [11], in assay [12] and in [13]. In addition, the call in [14], in assay [15] and in assay [16] was inactive. In addition, in assay [6], the AC50 was 80.5 µM (active).
`COC(=O)Nc1cccc(OC(=O)Nc2cccc(C)c2)c1`: the molecule was classed as inactive in [18].
In the case of `CC(C)(COCC1CO1)COCC1CO1` (centres undefined), the molecule was classed as inactive in [19] and in assay [18].
Consider `Clc1cccc(Cl)c1`, for which the result in assay [1], in assay [17], in assay [2], in assay [3], in [4] and in assay [5] was inactive. Further, the molecule was called inactive in assay [7], in assay [8], in [9], in [10], in [11] and in assay [12]. Further, the molecule was called inactive in assay [13], in [14], in assay [15] and in assay [16]. In addition, the AC50 in assay [6] was 78.1 µM (active).
As to `N#Cc1cccnc1`, the outcome in [1], in assay [17], in assay [2], in assay [3], in assay [4] and in [5] was inactive. Also, the result in assay [6], in assay [7], in [8], in assay [9], in [10] and in assay [11] was inactive. Also, the molecule was called inactive in assay [12], in assay [13], in [14], in [15] and in [16].
